# G9a block – G9a (human) methyltransferase inhibition; Q96KQ7; G9a H3K9 monomethylation, AlphaScreen, 2 h; Potency, µM (doses to about 102 µM), without a hit: at the top dose activity, negative = inhibition, hits mostly inhibitors; hit rate 8.8% among 350,000; also: potency is read from the fitted curve at half-maximal effect; nearly all actives have a fitted effect of over 75% in size
# Target sequence (Q96KQ7 913-1193 limits assumed): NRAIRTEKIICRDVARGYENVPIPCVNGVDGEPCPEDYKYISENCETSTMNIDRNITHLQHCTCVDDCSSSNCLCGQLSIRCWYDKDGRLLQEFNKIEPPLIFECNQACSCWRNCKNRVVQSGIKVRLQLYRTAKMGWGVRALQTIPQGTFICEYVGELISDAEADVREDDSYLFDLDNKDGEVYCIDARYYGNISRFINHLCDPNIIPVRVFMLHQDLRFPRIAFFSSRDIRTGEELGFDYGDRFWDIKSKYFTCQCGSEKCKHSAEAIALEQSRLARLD
#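 Step 1: enzyme (final 20 nM) with compound, 15 min RT. Step 2: substrate peptide 500 nM and SAM 20 uM, 2 h RT. Step 3: anti-H3K9me1 antibody and AlphaScreen beads, 10 min, then plate read.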
# Sfp PPTase inh – blocks B. subtilis Sfp PPTase activity; Q9F4F7; Biochemical Sfp PPTase activity, qHTS; Potency, µM, for inactives: largest response in the series, negative = inhibition, usual class: inhibitors; hit rate 3.5% among 310,000; AID 1490;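 also: the enzyme is Sfp with the accession as filed and its product quenches rhodamine fluorescence; potency is read from the fitted curve at half-maximal effect; 0% = enzyme reaction without inhibitor and -100% = no enzyme wells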
#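 Reaction rates are the 30-min fluorescence difference (ex 525, em 598 nm) in wells containing 15 nM Sfp, 5 uM rhodamine-CoA and 12.5 uM BHQ-2-YbbR at pH 7.6 with 10 mM MgCl2.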
# CCT chaperon mod – modulators of cytosolic chaperonin (CCT/TRiC) activity; purified chaperonin ATPase assay, HTRF ADP detection, 30 min; activity change, % (no concentration beside the values), hits read low; hit rate 0.3% among 360,000; in the data active = activity change below about -30%
#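 ATPase activity: ADP formed was measured by HTRF Transcreener (665/615 nm ratio) after 30 min at 37 deg C with 10 uM ATP. Compounds screened at one 76 uM concentration against 40 or 20 nM TRiC in Tris pH 7.4/KCl/MgCl2/DTT buffer.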
# PLK1 PBD inh – inhibitors of human PLK1 polo-box domain binding | P53350 | Plk1 PBD binding of FITC phosphopeptide, fluorescence polarization | Potency, µM, for the others: max response, negative = inhibition, actives largely listed as inhibitors | hit rate 2.8% among 360,000 | AID 720504; also: potency is read from the fitted curve at half-maximal effect; series mostly up to about 57 µM; nearly all actives have a fitted effect of over 65% in size
# Mm-Cpn inhibitor – M. maripaludis TRiC chaperonin inhibition. purified Mm-Cpn ATPase, ADP Transcreener TR-FRET. Potency, µM (series often up to 76.9 µM), for inactives: at the highest dose activity, negative = inhibition, hits mostly inhibitors. hit rate 0.031% among 330,000. AID 504842; also: potency is read from the fitted curve at half-maximal effect; nearly all actives have a fitted effect of over 80% in size
#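 25 nM Mm-CPN + cpd, 10 min 37°C; + 10 uM ATP, 30 min 37°C; buffer 30 mM Tris pH 7.4, 100 mM KCl, 5 mM MgCl2, 1 mM DTT; Transcreener ADP HTRF detection 30 min RT.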
# VDR inh – blocks the human vitamin D receptor | P11473 | VDR-SRC2-3 peptide fluorescence polarization, 2 h | Potency, µM, inactives show max response, negative = inhibition, most hits filed as inhibitors | hit rate 0.93% among 400,000; also: potency is read from the fitted curve at half-maximal effect
#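 FP read-out; VDR + SRC2-3 coactivator peptide; 23 nl compound by pintool; 2 h RT incubation; reagents held at 4 deg C, protected from light.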
# An asterisk follows results filed as active; ? = inconclusive; nt = not tested or not shown; ! = not confirmed by another sample; [ ] = another dose, or the depositor's remark. A selection: hits, their analogues and other compounds. The true share with any hit is near 10%. Unless noted, calls follow the shape of the dose curve; as a rule, active = well fitted curve in the direction sought with a large enough effect; inconclusive = small, poorly fitted or top-dose-only effect, or another doubt; inactive = no such curve, though single readings can be large; an effect the other way counts as inactive or inconclusive. Unless noted, % is scaled to controls: 0 for no effect and ±100 for the full control effect.
SMILES,G9a block,Sfp PPTase inh,CCT chaperon mod,PLK1 PBD inh,Mm-Cpn inhibitor,VDR inh
COC(=O)COc1ccc(Cl)cc1Cl,nt,4%,nt,nt,nt,-1%
CCc1ccc(N2C(=O)NC(=O)C(Cc3ccc(OC)cc3OC)C2=O)cc1 (configuration not stated),?,50µM*,2,-12%,0%,-15%
Cc1[nH]ccc2c1[nH]c1cc(=O)ccc12,50µM*,2%,2,2%,-4%,7%
COc1ccc(Nc2c(-c3cc(Br)ccc3O)nc3ncccn23)cc1OC,10µM*,nt,nt,nt,nt,-3%
[Cl-].[Cl-].[Hg+2],1.3µM*,?,nt,nt,nt,2.5µM*
NNC(=O)c1ccc(Cl)cc1,-15%[59 µM],-18%,-1,-3%,-4%,-15%
O=C(NC(O)C(Cl)(Cl)Cl)NC(O)C(Cl)(Cl)Cl (configuration not stated),2%[12.7 µM],6%,nt,nt,nt,2%
CCCCC(=O)Nc1c(C(=O)N2CCN(c3ccccc3F)CC2)oc2ccccc12,?,nt,nt,nt,nt,7%
CCCCCSc1cc(OC)c(CCN)cc1OC,-13%[59 µM],?,-1,-6%,0%,-2%
CCCCNC(=O)Oc1c(Br)cc2sc(=O)oc2c1Br,8.9µM*,11µM*,nt,nt,1%,nt
Cn1c(O)c(C=Nc2ccccc2)c(=O)n(C)c1=O,2%,8%,-3,-5%,-1%,-17%
C=CCNC(=S)Nc1ccc(OC(=O)Nc2ccc(Cl)c(Cl)c2)cc1,-7%[59 µM],-10%,1,9.5µM*,-2%,-3%
Cn1c(O)c(/C=N/NC(=O)c2ccncc2)c(=O)[nH]c1=S,nt,-13%,-1,4%,-15%,-28%
CCC(=O)OC1CCC2C3CCC4CC(=O)C=CC4(C)C3CCC12C (configuration not stated),nt,nt,2,-6%,nt,50µM*
Cc1cccc(N2C(=O)NC(=O)/C(=C/c3ccc([N+](=O)[O-])o3)C2=O)c1,?,13µM*,-3,11µM*,-2%,?
O=C1CN(C(=O)COC(=O)Cc2ccccc2)c2ccccc2N1,11%,5%,-1,30µM*,4%,-18%
Cc1cccc(-n2c(O)c(C=NCCN3CCNCC3)c(=O)[nH]c2=S)c1,-36%,-2%,0,-1%,-3%,-10%
COc1ccc(CCN)cc1,32%[59 µM],21%,nt,nt,nt,?
C=CCn1c(CSc2ccccc2[N+](=O)[O-])n[nH]c1=S,1.3µM*,?,0,12µM*,1%,?
CCOc1cc(/C=C2\C(=O)NC(=O)N(CCc3ccc(F)cc3)C2=O)ccc1O,40µM*,71µM*,0,1.7µM*,0%,?
c1ccc(CN2CCC3(CCNCC3)CC2)cc1,-28%[12.7 µM],-12%,nt,nt,nt,?
Cc1cccc(CN2CCc3nc(N4CCN(c5ccccn5)CC4)ncc3C2)c1,?,nt,nt,nt,nt,8%
Cc1ccc(N2C(=O)CC(=O)NC2=O)cc1,-3%[59 µM],-16%,-1,-10%,nt,-8%
C=CCN(CC#CCOc1ccccc1OC)CC=C,18µM*,?,nt,nt,-1%,nt
Cc1ccc2c(c1)C1(CCN(CCc3nc(-c4ccccc4)oc3C)CC1)OC(=O)N2,nt,-7%,nt,nt,nt,10%
CC(C)CN(CC(C)C)c1ccc(C=C2C(=O)NC(=S)NC2=O)cc1[N+](=O)[O-],?,20µM*,-6,2.7µM*,-4%,35µM*
Nc1c(C(=O)Nc2ccc(OC(F)(F)F)cc2)sc2nc3c(cc12)N1CCC3CC1,0%[59 µM],nt,nt,nt,nt,9%
c1ccc(N2CCC3(CCNCC3)CC2)nc1,-4%[12.7 µM],-7%,nt,nt,nt,?
Cc1nc2ccc(Nc3nc4cc(S(=O)(=O)N5CCOCC5)ccc4o3)cc2s1,7.9µM*,?,1,4.7µM*,-6%,-13%

# Screening data: PubChem BioAssay, National Center for Advancing Translational Sciences (NCATS)
